Screening results as filed in PubChem BioAssay.
Hits are enriched below; roughly 19% of the tested compounds scored in any of these assays.
TDP1 inh = qHTS Assay for Inhibitors of Tyrosyl-DNA Phosphodiesterase (TDP1); AID 485290, 2010; Potency, µM (top dose mostly 130 µM), for the others: top-dose activity change, negative = inhibition, actives largely listed as inhibitors; recombinant TDP1, AlphaScreen DNA substrate cleavage; Tyrosyl-DNA phosphodiesterase 1 (Homo sapiens), Q9NUW8; 350,000 compounds, 0.28% hits; also: potency is read from the fitted curve at half-maximal effect; % is scaled to controls: 0 for no effect and ±100 for the full control effect; nearly all actives have a fitted effect of over 40% in size
Target sequence (Q9NUW8 whole entry, looked up): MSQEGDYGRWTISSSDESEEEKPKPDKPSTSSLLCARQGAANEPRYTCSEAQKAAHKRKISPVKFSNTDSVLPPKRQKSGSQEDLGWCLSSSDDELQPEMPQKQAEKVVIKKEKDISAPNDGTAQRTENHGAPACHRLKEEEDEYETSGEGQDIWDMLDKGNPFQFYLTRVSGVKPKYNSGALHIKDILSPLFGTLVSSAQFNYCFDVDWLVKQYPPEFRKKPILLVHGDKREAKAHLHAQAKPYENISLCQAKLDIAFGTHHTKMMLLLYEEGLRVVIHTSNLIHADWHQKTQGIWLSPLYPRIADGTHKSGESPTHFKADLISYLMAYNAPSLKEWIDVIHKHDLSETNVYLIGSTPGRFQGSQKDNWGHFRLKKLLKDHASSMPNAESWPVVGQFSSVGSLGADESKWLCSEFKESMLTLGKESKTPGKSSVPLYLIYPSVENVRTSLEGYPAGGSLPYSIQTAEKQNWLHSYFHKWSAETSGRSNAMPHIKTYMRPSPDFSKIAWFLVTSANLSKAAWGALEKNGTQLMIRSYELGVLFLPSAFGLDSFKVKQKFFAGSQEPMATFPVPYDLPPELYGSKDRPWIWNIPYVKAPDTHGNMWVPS
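AlphaScreen read-out: signal falls as enzyme removes the 3' tyrosine-FITC from a 5'-biotinylated DNA oligo (15 nM, 5 min, RT). Enzyme was E. coli-made recombinant Tdp1 at 1 nM, exposed to compound for 15 min beforehand; beads 10 ug/ml, 10 min.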
HepG2 viability = qHTS for Inhibitors of TGF-b: Cytotox Counterscreen | HepG2 CAGA-GFP viability, ATP luminescence, 18 h | Potency, µM (series often up to 46.1 µM), for inactives: at the highest dose activity change, negative = cytotoxicity, actives largely listed as cytotoxic | AID 588856, 2011 | 410,000 compounds, 0.76% hits; also: potency is read from the fitted curve at half-maximal effect
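CellTiter-Glo luminescence gave cytotoxicity after 18 hours at 37 degrees C. The cells were HepG2 CAGA-GFP in 1% FBS DMEM, stimulated with 500 pg/mL TGF-beta after compound addition. %Activity was normalised to no-cell wells (complete cell-killing) and DMSO (no toxicity), and curves were fitted and classified.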
DT40 TDP1 CPT = qHTS for Inhibitors of human tyrosyl-DNA phosphodiesterase 1 (TDP1): qHTS in cells in presence of CPT. chicken DT40 Tdp1-/-;hTDP1 cells + 20 nM CPT, ATP luminescence, 48 h. 420,000 compounds, 12% hits. AID 686979, 2013. Potency, µM (highest dose often 46.2 µM), without a hit: top-dose activity change, negative = growth inhibition, usual class: inhibitors; also: potency is read from the fitted curve at half-maximal effect; % is scaled to controls: 0 for no effect and ±100 for the full control effect; nearly all actives have a fitted effect of over 55% in size
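Cell growth measured by CellTiter-Glo luminescence after a minimum 48 h, 37 C compound exposure with 20 nM CPT in Tdp1-knockout DT40 cells stably expressing hTDP1, seeded 400/well; qHTS titration format.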
TGFb inhibitor = qHTS for Inhibitors of TGF-b; HepG2 CAGA-GFP TGF-b/SMAD3 reporter, GFP fluorescence, 18 h; TGF-beta stimulated, 500 pg/mL final; AID 588855, 2011; Potency, µM (top dose mostly 46.1 µM), for inactives: at the top dose activity, negative = inhibition, most hits filed as inhibitors; 410,000 compounds, 1.2% hits; also: potency is read from the fitted curve at half-maximal effect; % is scaled to controls: 0 for no effect and ±100 for the full control effect; nearly all actives have a fitted effect of over 65% in size
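GFP signal (ex488/em500-530) from TGF-beta-stimulated HEPG2 CAGA-GFP cells, 500 pg/mL final, 18 h at 37 degrees C in DMEM plus 1% FBS, normalized to unstimulated and DMSO-stimulated controls.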
DT40 TDP1 no CPT = qHTS for Inhibitors of human tyrosyl-DNA phosphodiesterase 1 (TDP1): qHTS in cells in absence of CPT; Potency, µM (highest dose often 46.2 µM), for inactives: at the highest dose activity change, negative = growth inhibition, most hits filed as inhibitors; 420,000 compounds, 15% hits; DT40 Tdp1-/- hTDP1 cells, no CPT, ATP luminescence, 48 h; also: potency is read from the fitted curve at half-maximal effect; % is scaled to controls: 0 for no effect and ±100 for the full control effect; nearly all actives have a fitted effect of over 55% in size
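Readout: luminescence from CellTiter-Glo after 30 min in the dark at RT. Cells: DT40 Tdp1-/- with stable hTDP1, 400/well. Exposure: compounds alone, ≥48 hr, 37 °C.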
IL-1B inflam inh = qHTS for Inhibitors of Inflammasome Signaling: IL-1-beta AlphaLISA Primary Screen; THP-1 LPS/ATP IL-1B secretion, AlphaLISA, 16 h; hits give low values; activity change, % at 57.5 µM; 360,000 compounds, 4.7% hits; in the data active = activity change below about -50%; inconclusive = mostly about -30% to -49%; also: % is scaled to controls: 0 for no effect and ±100 for the full control effect
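Secreted IL-1B measured by AlphaLISA bead assay after 16 h compound exposure of THP-1 cells; compounds (final up to 57.5 uM) added 1 h before LPS (250 ng/mL) and ATP (1.25 mM) stimulation; lower signal means less secretion.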
Active calls of the source: *; ? = inconclusive; nt = no result given; [ ] = dose if it differs, or a comment. Unless noted, calls follow the shape of the dose curve; as a rule, active = well fitted curve in the direction sought with a large enough effect; inconclusive = small, poorly fitted or top-dose-only effect, or another doubt; inactive = no such curve, though single readings can be large; an effect the other way counts as inactive or inconclusive.

SMILES | TDP1 inh | HepG2 viability | DT40 TDP1 CPT | TGFb inhibitor | DT40 TDP1 no CPT | IL-1B inflam inh
O=C1CC(Sc2ccc(Cl)cc2)C(=O)N1Cc1ccncc1 (centres undefined) | 5% | -2% | 23µM* | -17% | 18µM* | -3
O=[N+]([O-])c1ccc2c(c1)C=C/C2=C\c1ccccc1 | nt | 26% | -19% | 17% | -11% | nt
CC(C)CC(=O)NC(=S)NNC(=O)c1ccc(NC(=O)C2CCCCC2)cc1 | 9% | 31% | 21µM* | -13% | 12µM* | 12
COc1cc(C(=O)O[C@@H]2CC3CC[C@]2(C)C3(C)C)ccc1O | 8% | nt | nt | nt | nt | nt
COc1ccc2c(c1)OC(C)CN(CCNC(=O)C1CCOC1)C2 (centres undefined) | nt | nt | 4%[9.04 µM] | nt | 14% | nt
Nc1ccc(Br)c2cccnc12 | 5% | -8% | ? | -32% | ? | -14
Cc1cc(C)nc(/N=c2/ssnc2Cl)c1 | 6% | 0% | 7.3µM* | 9% | 9.2µM* | -101*
CCOc1ccc(CCNC(=O)C2CCC(CNS(=O)(=O)c3ccc(Cl)cc3)CC2)cc1OCC (centres undefined) | -6% | -15% | ? | -8% | ? | nt
CCOC(=O)c1c(NC(=O)CN2CCCCC2)sc2c1CCC(C=O)=C2Cl | 0% | -16% | 4µM* | 1% | 3.5µM* | -21
c1cc(-c2cc3nc(NCC4CC4)ccn3n2)ccc1OCCN1CCOCC1 | nt | -24% | 23µM* | -11% | 23µM* | -21
O=C(Nc1ccccn1)c1nc(-c2ccccc2)n(-c2ccccc2)n1 | 2% | -7% | ? | 3% | ? | -20
CNc1ccc(/C=C/C(=O)c2cccc3ccccc23)cc1[N+](=O)[O-] | 8% | -1% | 16µM* | -23% | 16µM* | -92*
O=C(Nc1ccc2nccnc2c1)N1CCCCCC1 | 0% | 29% | ? | -4% | -27% | nt
O=C(c1ccc(Cn2cc(Cl)cn2)cc1)N1CCN(c2ccccc2)CC1 | -1% | 4% | -23% | -3% | ? | 3
CC(=O)CSc1nnc2c3ccccc3nc(C(C)(C)C)n12 | 5% | -22% | -11% | -9% | -16% | 8
CCNc1oc(/C=C/c2ccc(OCC)cc2)nc1C#N | nt | -33% | 7.3µM* | ? | 8.2µM* | -1
COc1ccc(CN(CCCN)c2ccc(Br)cn2)cc1 | nt | nt | ? | nt | 11µM* | nt
Cc1c(-c2cccc(NC(=O)Nc3ccccc3)c2)nc2ncccn12 | 0% | -8% | ? | -4% | ? | nt
N#Cc1ccccc1NC(=O)CSc1ccc([N+](=O)[O-])cn1 | 8% | -24% | ? | 1% | -20% | -20
O=C(NCCn1cc(SCc2ccc(Cl)cc2)c2ccccc21)c1cccs1 | -1% | -29% | ? | ? | ? | nt
CC(=O)N1CCc2nc3sc(C(=O)Nc4ccc(Cl)cc4F)c(N)c3c(C(F)(F)F)c2C1 | 6% | 5% | nt | 21% | nt | nt
Cc1nnc(N/N=C/c2ccc(O)c([N+](=O)[O-])c2)[nH]c1=O | 2% | -6% | -16% | -5% | -19% | 1
Cc1cc(C)c(S(=O)(=O)Nc2c(C)[nH]c(=O)[nH]c2=O)c(C)c1 | 6% | -2% | 16µM* | -1% | 23µM* | 1
Cc1ccc(CCNC(=O)c2ccc3c(c2)N(Cc2ccccc2F)C(=O)c2ccccc2S3=O)cc1 (centres undefined) | 2% | -1% | ? | 22% | ? | nt
COc1cc(OC)cc(C(=O)NC(=S)Nc2ccc(N3CCCC3)cc2)c1 | 8% | -7% | 15µM* | -6% | 8.2µM* | 0
SMILES | TDP1 inh | HepG2 viability | DT40 TDP1 CPT | TGFb inhibitor | DT40 TDP1 no CPT | IL-1B inflam inh
COc1ccc(-c2csc(C(C)(O)c3cccnc3)n2)cc1 (centres undefined) | nt | -9% | 16µM* | 1% | 21µM* | -65*
COCCNC(=O)C1(C)CCCN(Cc2ccc(C)c3ccccc23)C1 (centres undefined) | nt | -35% | 21µM* | -29% | 16µM* | ?
Cc1ccc(CN2[C@H](C)[C@H](c3ccccc3)OCCS2(=O)=O)cc1 | nt | 1% | ? | -24% | ? | nt
CC(=O)Nc1ccc2c(COC(=O)CC3Sc4ccccc4NC3=O)cc(=O)oc2c1 (centres undefined) | 20µM* | -7% | -32% | 4% | ? | 3
Cc1ccc(S(=O)(=O)N2CCCC(c3nc(-c4ccc(C)o4)no3)C2)cc1 (centres undefined) | 4% | -18% | -17% | -21% | -12% | -73*
COc1ccc(C2c3cc4c(cc3OC(NNC(N)=O)C2C)OCO4)cc1 (centres undefined) | nt | -4% | ? | -25% | ? | 16
Cc1nnc2sc(SCC(=O)N3CCc4ccccc43)nn2c1=O | nt | 29% | 4% | 6% | -19% | 34
CCOc1ccc2nc(N3CCCC(C(=O)Nc4cc(Cl)c(OC)cc4OC)C3)sc2c1 (centres undefined) | 1% | -10% | 18µM* | 22% | 13µM* | nt
Cc1ccc(NC(=O)Cn2cc(C(=O)c3ccco3)c3ccccc32)c(C)c1 | 9% | -35% | ? | ? | ? | nt
O=C(CN(c1cccc(C(F)(F)F)c1)S(=O)(=O)c1ccc(Cl)c([N+](=O)[O-])c1)NCc1ccccc1 | 6% | -13% | -23% | -2% | ? | -11
